Assay outcomes deposited in PubChem BioAssay by National Center for Advancing Translational Sciences (NCATS).
A selection: hits, their analogues and other compounds. The true share with any hit is near 7.2%.
HCV inhibitor: inhibitors of hepatitis C virus infection; hit rate 3.4% among 340,000; Potency, µM (highest dose often 41.8 µM), without a hit: at the top dose activity change, negative = inhibition, most hits filed as inhibitors; Huh7.5.1 HCVcc-Cre infection, luciferase reporter, 44 h
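HCVcc-Cre virus at an moi near 0.5 was added right after compound to cells cultured 4 h from seeding (1,000 cells/well). Luciferase activity was determined 44 h later, 15 min after substrate addition at RT.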
RE007 growth inh: less growth of the S. pombe RE007 Vpr strain; S. pombe RE007 Vpr strain, BacTiter-Glo ATP luminescence, 24 h; hit rate 0.21% among 360,000; Potency, µM (top dose mostly 92.2 µM), for the others: at the top dose activity change, negative = less growth, actives largely listed as inhibitors; active = well fitted falling curve with a large enough effect; inconclusive = small, poorly fitted or top-dose-only effect; inactive = no such curve, though single readings can be large or run the other way; also: nearly all actives have a fitted effect of over 50% in size
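Fission yeast strain RE007, carrying one chromosomally integrated HIV-1 vpr copy, was seeded at OD 0.01 in PMG+AL medium with 23 nL pinned compound. After 24 h at 30 °C and 99% humidity, viability was read by BacTiter-Glo luminescence.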
FMDV antiviral: foot and mouth disease virus antiviral activity | FMDV antiviral cell-based qHTS | Potency, µM (doses to about 57.9 µM), for the others: top-dose activity change, negative = inhibition, most hits filed as inhibitors | hit rate 1.2% among 410,000; calls by dose curve; tested in HEK293T cells; also: read-out not given here; nearly all actives have a fitted effect of over 45% in size
Marburg entry inh: blocks Marburg virus binding to or entry into cells; Marburg virus pseudotyped entry inhibition, cell reporter; hit rate 1.8% among 300,000; Potency, µM (doses to about 37.8 µM), without a hit: at the top dose activity change, negative = inhibition, most hits filed as inhibitors; AID 540276; calls by dose curve; tested in HEK293 cells
Sm TGR inh: S. mansoni TGR enzyme inhibition. Q962Y6. purified TGR, DTNB reduction, TNB absorbance 405 nm. Potency, µM (top dose mostly 114 µM), for the others: at the top dose activity change, negative = inhibition, usual class: inhibitors. hit rate 3% among 360,000. AID 485364; also: nearly all actives have a fitted effect of over 60% in size
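First, TGR (20 nM dispensed) and NADPH were mixed with compound. Second, a 15 min room-temperature incubation followed. Third, further NADPH and then DTNB were added to start the reaction. Finally, TNB absorbance was monitored kinetically.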
LASV entry inh: Lassa virus entry inhibition. hit rate 1.2% among 300,000. Potency, µM (doses to about 37.9 µM), without a hit: top-dose activity change, negative = inhibition, most hits filed as inhibitors. Lassa virus pseudotype entry inhibition, cell reporter; calls by dose curve; tested in HEK293 cells; also: nearly all actives have a fitted effect of over 50% in size
Numbers without * were called inactive; ? = inconclusive; . = no result given; [ ] = dose if it differs, or a comment. Unless noted, calls follow the shape of the dose curve; as a rule, active = well fitted curve in the direction sought with a large enough effect; inconclusive = small, poorly fitted or top-dose-only effect, or another doubt; inactive = no such curve, though single readings can be large; an effect the other way counts as inactive or inconclusive. % is scaled to controls: 0 for no effect and ±100 for the full control effect; potency is read from the fitted curve at half-maximal effect.

SMILES | HCV inhibitor | RE007 growth inh | FMDV antiviral | Marburg entry inh | Sm TGR inh | LASV entry inh
COc1cc(/C=C2/C(=O)c3cccc([N+](=O)[O-])c3C2=O)c(Br)cc1O | -21.9% | -12.3% | 3.55µM* | ? | 35.5µM* | -9.4%
O=C(c1cc2nc(-c3ccco3)cc(C(F)(F)F)n2n1)N1CCN(Cc2ccccc2)CC1 | -4.5% | 8.4% | 10.0% | ? | 50.1µM* | ?
COc1cc(NC(=O)CSc2nc3ccccc3nc2Cc2ccc(Cl)cc2)cc(OC)c1 | . | . | 2.51µM* | . | -2.2% | -15.7%[46.1 µM]
CCO[C@H](c1cc(OC)cc([N+](=O)[O-])c1OC)[C@H](C)[C@@H](OC)[C@H](C)/C=C/CC(=O)OC | . | . | . | 1.2%[14.2 µM] | . | .
CC1OC(O[C@@H]2C(O)CC(O[C@@H]3C(O)C[C@@H](OC4CC[C@]5(C)[C@H](CC[C@H]6[C@@H]5CC[C@]5(C)C(C7=CC(=O)OC7)C(O)C[C@@]65O)C4)OC3C)OC2C)CC(O)C1O (some centres not stated) | . | . | -28.8% | . | . | .
Cc1cc2c(cc1Cl)N(C(=O)Nc1ccc(Oc3cccnc3C)nc1)CC2 | . | . | . | ? | . | 11.6µM*
COc1cccc(N2C(=O)CSC23C(=O)N(CC(=O)NCc2ccc(C)cc2)c2ccccc23)c1 (configuration not stated) | . | . | 6.8% | . | 2.7% | 3.7%[46.1 µM]
CCOC(=O)C1CCN(C(c2cccc(F)c2)c2c(O)cc(C)n(CCOC)c2=O)CC1 (configuration not stated) | . | . | -19.5% | . | 17.8µM* | -10.5%[46.1 µM]
O=C(Nc1cccc(S(=O)(=O)C(F)F)c1)c1ccc(S(=O)(=O)N2CCCCC2)cc1 | ? | 1.4% | 28.2µM* | ? | -6.2% | ?
O=C(CCn1c(=O)c2cccn2c2ccc(F)cc21)NCc1ccccc1F | . | . | -4.9% | . | 2.4% | 21.6%[46.1 µM]
COCc1[nH]nc2c1[C@@H](c1ccc(OC)cc1)C(C#N)=C(N)O2 | . | . | . | 5.0% | . | .
CC(C)(C)c1csc(NC(=O)Cn2cnc3ccccc3c2=O)n1 | 14.1µM* | 16.0% | -20.7% | -10.0% | -0.2% | -2.3%
CCOc1ccc(OCC)c(NC(=O)CSc2nc3c(c(=O)n(C)c(=O)n3C)n2C(C)C)c1 | 10µM* | 13.4% | . | ? | -0.3% | ?
Oc1cc(-c2nc3ccccc3s2)cc2c1OCCN(Cc1cccn1-c1ccccn1)C2 | . | . | 15.8% | . | . | .
COc1cccc(CCc2ccccc2OCC[C@@H]2C[C@@H](O)CN2C)c1 | . | . | -20.2% | . | . | .
CC12CCC(C)(c3nc4ccccc4nc31)C2(C)C | 20.1% | 4.0% | -22.5% | 3.2%[46.1 µM] | 17.4% | 8.0%
O=C(NCc1ccco1)c1ccc(N2CCCCC2)c([N+](=O)[O-])c1 | ? | 5.2% | 43.2% | 16.2% | -7.7% | 20.6µM*
O=C1/C(=C/c2ccccn2)COc2ccccc21 | 19.6% | -19.8% | ? | ? | ? | ?
CCOC(=O)CCNC(=O)N1CCN(S(=O)(=O)c2ccc3c(ccn3C)c2)CC1 | . | . | -9.0% | . | 25.8% | 7.6%[46.1 µM]
O=C(CC(Cc1ccccc1)c1ccco1)NCc1ccco1 (configuration not stated) | -10.8% | 15.1% | -11.6% | 26.3% | ? | 7.2%
O=C(CC(Nc1ccc(Cl)cc1)C(=O)O)c1ccccc1 (configuration not stated) | 9.8% | -15.8% | -10.2% | ? | 0.708µM* | 4.4%
Cc1c(Cc2ccc3c(c2)OCO3)sc(NC(=O)C(C)(C)C)c1C#N | 11.2µM* | 0.8% | 0.0% | . | 0.6% | .
Cc1[nH][nH]c(=O)c1C(c1ccc(-c2ccc(C(=O)O)cc2)o1)c1c(C)[nH][nH]c1=O | 9.4% | -27.5% | 8.2% | -20.5%[46.1 µM] | 15.8µM* | 15.2%
O=C(Nc1ccccc1SCC1CSc2nc3ccccc3c(=O)n21)c1cccc(Cl)c1 (configuration not stated) | -4.8% | -11.3% | 0.0% | ? | -0.3% | 2.51µM*
Cc1ccc(NC(=S)N/N=C/c2ccc([N+](=O)[O-])s2)cc1 | ? | -27.3% | ? | ? | ? | 17.8µM*
SMILES | HCV inhibitor | RE007 growth inh | FMDV antiviral | Marburg entry inh | Sm TGR inh | LASV entry inh
O=C(NCc1cccnc1)c1ccc(COc2ccc3c(c2)CCC3)o1 | -19.2% | -4.1% | 17.8µM* | 23.1µM* | -11.7% | ?
COc1ccccc1C(=O)COC(=O)CCNS(=O)(=O)c1ccc(C)c(C)c1 | -8.8% | -3.4% | 16.8% | 5.5% | -12.0% | 13.4%
CCNS(=O)(=O)c1ccc(CCC(N)=O)cc1 | 16.1% | 45.7% | -0.6% | -0.8% | . | 20.7%[46.1 µM]
Cc1ccc(C)c(CS(=O)(=O)c2cn(CC(=O)N(C(C)C)C(C)C)c3ccccc23)c1 | . | . | -5.7% | . | -2.3% | -1.1%[46.1 µM]
COc1ccccc1-c1noc(CSc2nc3ccc(C)cc3[nH]2)n1 | . | . | ? | ? | -5.2% | ?
O=C(OCn1ncc(Cl)c(Cl)c1=O)c1cccc(C(F)(F)F)c1 | ? | 44.7µM* | 14.1µM* | ? | 5.62µM* | ?
CC(=O)c1cc(-c2ccc(F)cc2)n(CCC(=O)NCc2ccccc2C)c1C | . | . | -8.3% | ? | 1.2% | .
Cc1ccc(C(=O)Nc2ccc(N3CCN(C(=O)c4ccco4)CC3)cc2)c(Cl)c1 | 11.2µM* | -4.0% | -1.1% | -5.9%[46.1 µM] | -0.7% | ?
CCCCNC1=CC(=O)C(=O)c2ccccc21 | 11.2µM* | -17.8% | 35.5µM* | 16.4µM* | 5.5% | ?
CCN(Cc1nc(-c2cccc(C)c2)no1)S(=O)(=O)c1ccc(C)cc1 | . | . | -28.6% | 11.2%[46.1 µM] | -4.0% | 2.2%[46.1 µM]
Clc1ccccc1/C=C/c1ccnc2ccccc12 | ? | ? | 17.2% | . | 14.6% | .
CC1(C)CC(=O)C2=C(C1)N1C(=C(C#N)C2c2ccc(Cl)cc2)N=C(N)c2ccccc21 (configuration not stated) | 8.91µM* | 6.7% | ? | ? | -13.5% | ?
O=C(Nc1ccc(C(=O)N2CCN(c3ccccc3F)CC2)cc1)c1nsc2ccccc12 | . | . | -12.2% | . | 5.8% | ?
COc1ccccc1N1CCN(C(c2ccccc2)c2nnnn2CCc2ccccc2)CC1 (configuration not stated) | ? | 6.6% | -9.9% | ? | -8.8% | ?
